Experimental findings from PubChem BioAssay (NCATS) are described below.

Test [1] deals with Glucocorticoid receptor (Homo sapiens) (UniProt P04150). The test can be described thus: qHTS assay for small molecule agonists of glucocorticoid receptor signaling (AID 588532; active = well fitted curve in the direction sought with a large enough effect in the signal ratio, with a control signal flat; the % refers to the signal ratio;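 also: 100% = dexamethasone at 0.1 µM and 0% = DMSO only wells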). To be noted: HeLa MMTV-bla, beta-lactamase ratio, agonist, 18 h; stronger effect = higher value; percent of dexamethasone control, DMSO zero. In a few lines:
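Quantitative HTS using CellSensor MMTV-bla HeLa cells in charcoal/dextran-treated serum; compounds tested up to 92 uM. After 18 h at 37 C, CCF4 dye reported reporter induction.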
Background: qHTS replaces the single test concentration by a dilution series.

The target is the same in test [2]. The test can be described thus: qHTS assay for small molecule antagonists of glucocorticoid receptor signaling (AID 588533; active = well fitted inhibition curve with a large enough effect in the signal ratio, with a control signal flat, not every such curve was filed as active; the % refers to the signal ratio;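 also: cells stimulated with 2 nM dexamethasone as agonist; % is scaled to controls: 0 for no effect and ±100 for the full control effect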). The following applies: HeLa MMTV-bla, GRE beta-lactamase ratio, antagonist mode, 18 h; series mostly up to 76.8 µM. The procedure, abridged: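 Antagonist-mode qHTS: compound titrations added to GRE-bla HeLa cells, then dexamethasone 2 nM final; 18 h, 37 C. CCF4 FRET fluorescence normalized to dexamethasone and DMSO; IC50 from Hill fit.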

For test [3], the target named is Peroxisome proliferator-activated receptor gamma (Homo sapiens) (UniProt P37231). The test is described as follows: qHTS assay for small molecule agonists of peroxisome proliferator-activated receptor gamma signaling (AID 588536; active = well fitted curve in the direction sought with a large enough effect in the signal ratio, with a control signal flat, not every such curve was filed as active; the % refers to the signal ratio;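 also: 0% = DMSO basal wells and 100% = rosiglitazone at 2 µM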). To be noted: HEK293 PPARg-UAS-bla, beta-lactamase ratio, 16 h, percent of rosiglitazone response, DMSO as zero; series mostly up to 76.7 µM. In a few lines:
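Beta-lactamase reporter read-out: CCF4 fluorescence (ex 405, em 460/530 nm) after 2 h at RT. HEK293 GeneBLAzer cells were treated for 16 h at 37 C. Hill fits gave EC50 and efficacy versus 2 uM rosiglitazone (100%) and DMSO (0%).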

The target is the same in test [4]. The test is described as follows: qHTS assay for small molecule antagonists of peroxisome proliferator-activated receptor gamma signaling (AID 588537; active = well fitted inhibition curve with a large enough effect in the signal ratio, with a control signal flat, not every such curve was filed as active; the % refers to the signal ratio;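 also: reporter cells co-stimulated with 50 nM rosiglitazone agonist during compound treatment; % of control where 0% means no effect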). The following applies: HEK293 PPARg-UAS-bla, beta-lactamase ratio, antagonist mode; series mostly up to 76.8 µM. In a few lines:
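Cell-based beta-lactamase assay; GW9662 served as the antagonist control. Stimulation used rosiglitazone, final 50 nM, 16 h, 37 C.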

The target in test [5] is Vitamin D3 receptor (Homo sapiens) (UniProt P11473). The test is described as follows: qHTS assay for small molecule antagonists of vitamin D receptor signaling (AID 588541).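 Also: receptor activated by calcitriol during compound treatment; % is scaled to controls: 0 for no effect and ±100 for the full control effect.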 To be noted: HEK293T VDR-UAS-bla, beta-lactamase ratio, antagonist mode; series mostly up to 76.7 µM. In a few lines:
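Antagonist-mode beta-lactamase reporter assay: HEK293T VDR-UAS-bla cells were exposed to titrated compound alongside 1-alpha,25-dihydroxyvitamin D3 at 3 nM final for 16 h. Values were normalized to the 50 nM agonist control and DMSO basal, with IC50 and efficacy from Hill equation fits.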

For test [6] the target is unchanged. The test can be described thus: qHTS assay for small molecule agonists of vitamin D receptor signaling (AID 588543).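 Also: 0% = DMSO basal and 100% = reference agonist control.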 To be noted: HEK293T VDR-UAS-bla, beta-lactamase ratio, 16 h; series mostly up to 76.8 µM. In a few lines: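 VDR-UAS-bla HEK293T cells, 2000/well, 2% charcoal-stripped FBS; compound titration 16 h at 37 C; CCF4 beta-lactamase ratio read. Normalized to 50 nM 1-alpha,25-dihydroxyvitamin D3 (100%) and DMSO; Hill fit gives EC50, efficacy.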

A short description of test [7]: qHTS assay for small molecule agonists of retinoid X receptor alpha signaling (AID 588544).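 As to activation: 0% = DMSO basal wells and 100% = reference agonist.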 The following applies: HEK293T RXRa-UAS-bla, beta-lactamase reporter, 18 h; 530 nm emission.
The target in test [8] is Retinoic acid receptor RXR-alpha (Homo sapiens) (UniProt P19793). The test is described as above. The following applies: HEK293T RXRa-UAS-bla, beta-lactamase reporter, 18 h; series mostly up to 76.7 µM.
Test [9] has as its target Thyroid hormone receptor beta (Homo sapiens) (UniProt P10828). The test can be described thus: qHTS assay for small molecule agonists of thyroid hormone receptor beta signaling (AID 588545). The following applies: TR-UAS-bla GripTite HEK 293, beta-lactamase ratio, agonist mode, 18 h, percent of T3 response, DMSO as zero; series mostly up to 76.7 µM. The procedure, abridged: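 In this cell-based screen, titrated compounds act on HEK 293 cells held in medium with 2% charcoal/dextran FBS, NEAA and pyruvate for 18 hrs at 37 C. Responses are expressed relative to T3 (10 nM) as 100% and basal DMSO as 0%.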

Test [10] in a line: qHTS assay for small molecule antagonists of retinoid X receptor alpha signaling (AID 588546; active = well fitted inhibition curve with a large enough effect in the signal ratio, with a control signal flat, not every such curve was filed as active; the % refers to the signal ratio;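 also: cells stimulated with 9-cis-retinoic acid as agonist; % is scaled to controls: 0 for no effect and ±100 for the full control effect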). The following applies: HEK293T RXRa-UAS-bla, beta-lactamase ratio, antagonist mode; measured here: W530 green channel, cytotoxicity proxy. The procedure, abridged:
(§1)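 Beta-lactamase reporter inhibition, read as CCF4 fluorescence ratio (ex 405, em 460/530 nm) after 2 h at RT. HEK293T UAS-bla cells, 2500/well, were stimulated with 9-cis-RA at 500 or 100 nM final alongside test compound for 18 h at 37 C.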

For test [11], the target named is Retinoic acid receptor RXR-alpha (Homo sapiens) (UniProt P19793). Described as above. The following applies: HEK293T RXRa-UAS-bla, beta-lactamase ratio, antagonist mode. The procedure, abridged:
as §1

The target in test [12] is Thyroid hormone receptor beta (Homo sapiens) (UniProt P10828). The test can be described thus: qHTS assay for small molecule antagonists of thyroid hormone receptor beta signaling (AID 588547; active = well fitted inhibition curve with a large enough effect in the signal ratio, with a control signal flat, not every such curve was filed as active; the % refers to the signal ratio;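 also: cells stimulated with 0.4 nM T3 agonist during compound exposure; % is scaled to controls: 0 for no effect and ±100 for the full control effect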). The following applies: TR-UAS-bla HEK293, beta-lactamase ratio, antagonist mode, 18 h. The procedure, abridged: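 Inhibition of T3-driven (0.4nM final) beta-lactamase reporter activity was measured over 0.59 nM to 92 uM compound after 18 h at 37 C. The cells were GripTite HEK293 TR-UAS-bla in charcoal/dextran-stripped serum, with CCF4 ratio read-out and IC50 from Hill fits.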

The target of test [13] is Voltage-gated inwardly rectifying potassium channel KCNH2 (Homo sapiens) (UniProt Q12809). The test can be described thus: qHTS Assay for Small Molecule Inhibitors of the Human hERG Channel Activity (AID 588834; active = well fitted curve in the direction sought with a large enough effect; an effect the other way counts as inactive or inconclusive;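 also: top concentration of the series differs between compounds; % is scaled to controls: 0 for no effect and ±100 for the full control effect; lower thallium flux fluorescence means stronger hERG block; nearly all actives have a fitted effect of over 50% in size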). The following applies: U2OS BacMam hERG, FluxOR thallium flux fluorescence; series mostly up to 46.1 µM. The procedure, abridged: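 Thallium serves as surrogate for K+ influx through BacMam-delivered hERG in U2OS cells. Compounds are added for about 10 minutes after dye loading; stimulation buffer then starts flux, monitored kinetically on FDSS.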

Test [14] addresses Luciferin 4-monooxygenase (Photinus pyralis) (UniProt P08659). The test is described as follows: Biochemical firefly luciferase enzyme assay for NPC (AID 624030; active = well fitted curve in the direction sought with a large enough effect; an effect the other way counts as inactive or inconclusive;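 also: purified P. pyralis luciferase at 10 nM with luciferin and ATP substrate; 0% = DMSO and -100% = full luciferase inhibition by PTC124 control; nearly all actives have a fitted effect of over 70% in size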). To be noted: purified P. pyralis luciferase, luminescence, 5 min; series mostly up to 58.6 µM. The procedure, abridged: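 Direct inhibition of firefly luciferase enzyme (10 nM final, 50 mM Tris Acetate) assessed by luminescence within 5 minutes. Percent activity scaled between DMSO and PTC124 positive control, with concentration-effect curves classified by fit quality and response.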

Test [15] deals with Peroxisome proliferator-activated receptor delta (Homo sapiens) (UniProt Q03181). The test is described as follows: qHTS assay for small molecule agonists of peroxisome proliferator-activated receptor delta signaling (AID 588534).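 Also: 0% = DMSO basal wells and 100% = positive control agonist at 10 µM.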 The following applies: HEK293T PPARdelta-UAS-bla, beta-lactamase ratio, 18 h; series mostly up to 76.7 µM. The procedure, abridged:
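EC50 and efficacy values derive from Hill fits of a concentration series in a beta-lactamase reporter cell assay. Exposure is 18 hrs at 37 C, with CCF4 fluorescence as the readout.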

The nature of test [16]: qHTS assay for small molecule antagonists of peroxisome proliferator-activated receptor delta signaling (AID 588535; active = well fitted inhibition curve with a large enough effect in the signal ratio, with a control signal flat, not every such curve was filed as active; the % refers to the signal ratio;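 as to max response: cells co-treated with a PPAR-delta agonist as stimulator during compound exposure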). To be noted: HEK293T PPARd-UAS-bla, beta-lactamase FRET ratio, 18 h; 460 nm channel. The procedure, abridged: (§2)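 Antagonist-mode qHTS using GeneBLAzer PPAR-delta-UAS-bla HEK293T cells; compound exposure 18 hrs at 37 C over a titration. Ratiometric CCF4 fluorescence at 460/530 nm; concentration-response points fitted to the Hill equation.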

The target in test [17] is Peroxisome proliferator-activated receptor delta (Homo sapiens) (UniProt Q03181). Described as above. The following applies: HEK293T PPARd-UAS-bla, beta-lactamase FRET ratio, 18 h; series mostly up to 76.7 µM. In a few lines: as §2
Test [18] is described as follows: S16 Schwann cell PMP22 intronic element firefly luciferase assay (AID 624032; active = well fitted curve in the direction sought with a large enough effect; an effect the other way counts as inactive or inconclusive; also: potency is read from the fitted curve at half-maximal effect; nearly all actives have a fitted effect of over 30% in size). The following applies: S16 rat Schwann cells, PMP22 element FLuc, 24 h; series mostly up to 57.5 µM. The procedure, abridged: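 Luciferase reporter of PMP22 intronic-element expression in stably transfected S16 rat Schwann cells, read by ONE-Glo luminescence after 24 h compound exposure at 37 C. Activity scaled between DMSO (0%) and positive-control PTC124; concentration-effect curves quality-classified.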

“And” between values parts separate entries of the source, which are not always exact repeats. Equal values may be shown once. Records with an inconclusive call do not appear. The source made the active and inactive calls. Unless noted, calls follow the shape of the full dose curve.

Voltage-gated inwardly rectifying potassium channel KCNH2 (Homo sapiens), sequence (Q12809 whole entry, looked up): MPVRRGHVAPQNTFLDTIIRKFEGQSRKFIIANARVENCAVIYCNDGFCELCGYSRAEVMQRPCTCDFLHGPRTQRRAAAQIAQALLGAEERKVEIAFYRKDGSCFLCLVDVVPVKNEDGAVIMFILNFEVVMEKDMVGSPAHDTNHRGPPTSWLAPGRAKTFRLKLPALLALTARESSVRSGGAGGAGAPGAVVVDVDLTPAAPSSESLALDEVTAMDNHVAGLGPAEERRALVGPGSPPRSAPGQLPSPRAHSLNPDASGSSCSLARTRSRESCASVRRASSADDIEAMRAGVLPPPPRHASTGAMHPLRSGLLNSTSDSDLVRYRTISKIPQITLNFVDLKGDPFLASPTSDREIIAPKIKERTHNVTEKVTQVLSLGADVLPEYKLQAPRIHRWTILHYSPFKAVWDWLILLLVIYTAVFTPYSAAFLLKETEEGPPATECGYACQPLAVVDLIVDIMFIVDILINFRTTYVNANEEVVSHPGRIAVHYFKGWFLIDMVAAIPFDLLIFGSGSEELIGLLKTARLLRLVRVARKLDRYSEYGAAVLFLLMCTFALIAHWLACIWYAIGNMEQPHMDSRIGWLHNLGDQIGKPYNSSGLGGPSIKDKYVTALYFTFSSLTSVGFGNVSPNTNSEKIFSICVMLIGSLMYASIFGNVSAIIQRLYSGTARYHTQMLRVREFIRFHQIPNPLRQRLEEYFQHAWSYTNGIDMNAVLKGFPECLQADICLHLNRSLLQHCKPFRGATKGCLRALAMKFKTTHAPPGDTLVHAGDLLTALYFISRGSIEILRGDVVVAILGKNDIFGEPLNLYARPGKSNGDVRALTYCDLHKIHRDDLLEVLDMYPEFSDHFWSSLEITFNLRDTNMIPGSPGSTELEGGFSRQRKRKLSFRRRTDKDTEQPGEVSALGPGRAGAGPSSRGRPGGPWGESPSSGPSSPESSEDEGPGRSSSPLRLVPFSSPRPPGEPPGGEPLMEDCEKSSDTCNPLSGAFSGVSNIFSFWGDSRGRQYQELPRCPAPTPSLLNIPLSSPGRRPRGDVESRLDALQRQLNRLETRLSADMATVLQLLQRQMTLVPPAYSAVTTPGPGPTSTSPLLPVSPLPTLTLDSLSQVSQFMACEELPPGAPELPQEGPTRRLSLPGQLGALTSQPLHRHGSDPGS
Retinoic acid receptor RXR-alpha (Homo sapiens), sequence (P19793 whole entry, looked up): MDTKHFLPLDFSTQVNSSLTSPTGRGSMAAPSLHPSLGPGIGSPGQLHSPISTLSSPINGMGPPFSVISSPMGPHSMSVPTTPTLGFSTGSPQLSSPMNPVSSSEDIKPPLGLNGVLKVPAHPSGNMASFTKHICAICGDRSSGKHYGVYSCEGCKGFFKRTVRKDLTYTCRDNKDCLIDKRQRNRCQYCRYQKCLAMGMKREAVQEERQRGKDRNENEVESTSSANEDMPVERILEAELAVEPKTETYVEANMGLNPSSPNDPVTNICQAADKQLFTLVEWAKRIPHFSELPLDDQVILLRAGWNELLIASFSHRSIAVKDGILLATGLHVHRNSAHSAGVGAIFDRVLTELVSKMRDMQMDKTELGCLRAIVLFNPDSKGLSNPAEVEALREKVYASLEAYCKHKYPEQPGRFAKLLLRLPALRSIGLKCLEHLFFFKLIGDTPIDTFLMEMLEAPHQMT
Thyroid hormone receptor beta (Homo sapiens), sequence (P10828 whole entry, looked up): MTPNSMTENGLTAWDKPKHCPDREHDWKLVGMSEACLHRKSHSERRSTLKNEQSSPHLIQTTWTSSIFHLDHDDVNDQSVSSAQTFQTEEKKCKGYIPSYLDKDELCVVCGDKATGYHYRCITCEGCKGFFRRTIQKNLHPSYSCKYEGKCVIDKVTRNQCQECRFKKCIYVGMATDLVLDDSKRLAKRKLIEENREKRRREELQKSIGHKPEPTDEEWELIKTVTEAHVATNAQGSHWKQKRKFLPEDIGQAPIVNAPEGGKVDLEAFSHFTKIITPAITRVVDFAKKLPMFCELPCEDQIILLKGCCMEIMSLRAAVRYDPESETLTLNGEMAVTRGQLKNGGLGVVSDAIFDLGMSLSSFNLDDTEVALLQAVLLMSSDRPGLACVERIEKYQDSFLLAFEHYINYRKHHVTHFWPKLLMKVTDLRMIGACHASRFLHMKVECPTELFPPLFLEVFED
Glucocorticoid receptor (Homo sapiens), sequence (P04150 whole entry, looked up): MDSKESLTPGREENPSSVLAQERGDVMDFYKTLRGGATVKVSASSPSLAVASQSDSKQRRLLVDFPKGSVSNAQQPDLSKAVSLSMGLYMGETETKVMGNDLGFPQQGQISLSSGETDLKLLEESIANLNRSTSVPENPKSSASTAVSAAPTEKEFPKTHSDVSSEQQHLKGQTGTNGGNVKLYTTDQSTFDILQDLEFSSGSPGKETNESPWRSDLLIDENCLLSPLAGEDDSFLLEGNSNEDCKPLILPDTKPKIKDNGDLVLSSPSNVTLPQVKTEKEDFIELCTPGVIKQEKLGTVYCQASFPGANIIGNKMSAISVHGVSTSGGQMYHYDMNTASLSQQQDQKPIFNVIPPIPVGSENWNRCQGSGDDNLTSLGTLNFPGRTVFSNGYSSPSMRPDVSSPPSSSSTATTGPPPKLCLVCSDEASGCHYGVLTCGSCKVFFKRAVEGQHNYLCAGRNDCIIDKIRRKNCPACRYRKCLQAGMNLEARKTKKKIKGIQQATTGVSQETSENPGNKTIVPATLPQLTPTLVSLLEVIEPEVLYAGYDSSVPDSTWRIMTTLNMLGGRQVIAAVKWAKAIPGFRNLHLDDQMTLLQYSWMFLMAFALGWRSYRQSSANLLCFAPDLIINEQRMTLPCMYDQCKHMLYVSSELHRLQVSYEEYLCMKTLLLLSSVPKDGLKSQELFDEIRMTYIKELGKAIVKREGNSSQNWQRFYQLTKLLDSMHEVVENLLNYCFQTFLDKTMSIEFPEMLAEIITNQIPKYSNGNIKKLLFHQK
Vitamin D3 receptor (Homo sapiens), sequence (P11473 whole entry, looked up): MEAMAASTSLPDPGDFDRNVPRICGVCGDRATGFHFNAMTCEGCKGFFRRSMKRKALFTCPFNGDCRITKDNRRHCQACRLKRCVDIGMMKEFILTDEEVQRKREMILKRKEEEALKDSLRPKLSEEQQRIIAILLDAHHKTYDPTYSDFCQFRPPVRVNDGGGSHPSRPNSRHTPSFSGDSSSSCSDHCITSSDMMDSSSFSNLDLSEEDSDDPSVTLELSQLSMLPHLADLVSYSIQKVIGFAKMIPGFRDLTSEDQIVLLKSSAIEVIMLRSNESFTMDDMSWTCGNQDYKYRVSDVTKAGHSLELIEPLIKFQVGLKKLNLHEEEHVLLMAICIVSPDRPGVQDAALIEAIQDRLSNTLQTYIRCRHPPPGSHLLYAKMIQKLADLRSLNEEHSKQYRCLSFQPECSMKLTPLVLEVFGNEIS
Peroxisome proliferator-activated receptor gamma (Homo sapiens), sequence (P37231 whole entry, looked up): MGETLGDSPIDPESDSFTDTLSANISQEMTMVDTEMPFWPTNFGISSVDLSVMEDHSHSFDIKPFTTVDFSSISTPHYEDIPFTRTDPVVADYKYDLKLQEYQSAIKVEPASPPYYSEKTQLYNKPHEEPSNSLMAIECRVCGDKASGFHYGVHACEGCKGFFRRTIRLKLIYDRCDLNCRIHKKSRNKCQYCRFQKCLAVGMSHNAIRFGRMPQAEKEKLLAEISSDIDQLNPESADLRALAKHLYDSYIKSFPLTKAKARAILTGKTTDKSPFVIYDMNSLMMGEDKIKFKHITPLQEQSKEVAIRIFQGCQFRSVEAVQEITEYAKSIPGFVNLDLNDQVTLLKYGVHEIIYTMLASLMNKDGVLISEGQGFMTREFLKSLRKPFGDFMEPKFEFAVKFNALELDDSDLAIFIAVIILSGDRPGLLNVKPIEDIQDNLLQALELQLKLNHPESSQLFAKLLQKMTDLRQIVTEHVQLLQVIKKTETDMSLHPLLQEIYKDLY
Luciferin 4-monooxygenase (Photinus pyralis), sequence (P08659 whole entry, looked up): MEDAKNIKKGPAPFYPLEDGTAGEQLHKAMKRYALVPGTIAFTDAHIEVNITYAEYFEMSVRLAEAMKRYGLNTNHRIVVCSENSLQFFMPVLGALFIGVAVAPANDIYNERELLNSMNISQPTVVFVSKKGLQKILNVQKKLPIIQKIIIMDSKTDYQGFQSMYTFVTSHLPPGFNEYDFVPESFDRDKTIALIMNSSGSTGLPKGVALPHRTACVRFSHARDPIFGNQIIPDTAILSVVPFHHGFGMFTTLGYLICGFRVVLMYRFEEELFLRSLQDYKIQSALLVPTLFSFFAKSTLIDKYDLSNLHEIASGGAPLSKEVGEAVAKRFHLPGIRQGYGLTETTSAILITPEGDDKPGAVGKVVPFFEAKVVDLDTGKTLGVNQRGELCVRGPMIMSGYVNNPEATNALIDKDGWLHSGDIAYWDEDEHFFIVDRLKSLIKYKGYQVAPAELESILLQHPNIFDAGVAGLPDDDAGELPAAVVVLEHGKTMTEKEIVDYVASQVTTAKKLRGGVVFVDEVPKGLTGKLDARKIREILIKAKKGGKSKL
Peroxisome proliferator-activated receptor delta (Homo sapiens), sequence (Q03181 whole entry, looked up): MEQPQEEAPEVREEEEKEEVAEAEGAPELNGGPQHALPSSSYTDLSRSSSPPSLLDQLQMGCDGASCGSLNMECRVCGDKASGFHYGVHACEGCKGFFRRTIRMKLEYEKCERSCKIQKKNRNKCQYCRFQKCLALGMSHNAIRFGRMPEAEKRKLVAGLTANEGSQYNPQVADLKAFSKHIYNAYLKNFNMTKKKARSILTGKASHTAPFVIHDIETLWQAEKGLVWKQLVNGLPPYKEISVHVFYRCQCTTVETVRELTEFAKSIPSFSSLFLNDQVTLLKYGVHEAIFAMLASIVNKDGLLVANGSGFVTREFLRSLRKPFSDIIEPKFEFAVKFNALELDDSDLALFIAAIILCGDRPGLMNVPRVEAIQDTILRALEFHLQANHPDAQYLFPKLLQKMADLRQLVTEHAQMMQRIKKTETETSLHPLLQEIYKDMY

As to `OCCCBr`, the activation in [1] was -1.2% (inactive). Besides, the Potency entry in test [2], in test [4], in test [5], in test [8], in [13] and in test [14] was “inactive” throughout. The result in test [3], in test [6] and in test [9] was inactive. For the same molecule, the max response in test [7] was -10.8%; in test [10] it was -9.62%; in test [11] it was -5.03% (inactive). Besides, the activity change % (negative = inhibition) in [12] was -1.82% (inactive).

In the case of `O=S(=O)(O)C(F)(F)C(F)(F)C(F)(F)C(F)(F)F`, the activation in test [1] is 0.888% (inactive). Also, the Potency result in test [2], in test [17], in test [4], in [5] and in [14] was “inactive” throughout. Also, the outcome in [15], in test [3], in test [6] and in test [9] was inactive. Besides, in test [16], the max response is 48.3% and 16.2%. Further, the activity change % (negative = inhibition) in [12] was -13.9% (inactive).

On to `C=CC(=O)NCNC(=O)C=C`, for which the activation in test [1] was 4.39% (inactive) and -21.1% (inactive). The Potency result in test [2], in [17], in [4], in [5], in [8] and in test [13] was “inactive” throughout. The Potency entry in test [14] was “inactive”. The outcome in [15], in test [3] and in test [6] was inactive. Also, the max response in test [16] was -23.6%; in [7], 1.23% and 0.699%; in test [10], -7% and 1.5%; in test [11], 10.7% (inactive) and -13.1% (inactive). Further, in test [12], the activity change % (negative = inhibition) was -12.9% (inactive) and 1.41% (inactive).

On to `Nc1ccc(Cl)cc1`, for which the Potency result in test [2], in [13] and in test [14] was “inactive” in each case. The result in [15] and in test [9] was inactive. Besides, the results for the max response in test [10] and in test [11] were -14.8% and -9.24% (inactive), respectively. The activity change % (negative = inhibition) in [12] was 5.44% (inactive).

As to `O=C1NS(=O)(=O)c2ccccc21`, the result in test [15] was inactive.

For the molecule `CN1C(=O)c2ccccc2C1=O`, the outcome in test [15] was inactive.

On to `ClC1=C(Cl)[C@]2(Cl)[C@@H]3[C@@H]4C[C@@H]([C@H]5O[C@@H]45)[C@@H]3[C@@]1(Cl)C2(Cl)Cl`, for which the activation in test [1] is -15% (inactive). The Potency result in test [2], in test [17], in test [5] and in test [14] was “inactive” throughout. Moreover, the result in test [15], in [6] and in test [9] was inactive. Moreover, the max response in [16] was 34.4%; in test [10], 5.74%; in test [11], -14.7% (inactive). The activity change % (negative = inhibition) in [12] is -14.5% (inactive).

For the molecule `CCCCCCCCCCCCCCCC[N+](C)(C)C`, in test [1], the activation was 4.02% (inactive). In addition, the Potency result in test [2], in test [17], in [4], in [5], in test [13] and in [14] was “inactive” each time. The result in test [15] and in test [6] was inactive. For the same molecule, the max response in test [16] was -6.14%; in [10], -7.98%; in test [11], -2.56% (inactive). Besides, the Potency in test [18] is 8.09 µM (active).
